This passage reports growth results from PubChem BioAssay (NCI).

What all share (experiment): NCI-60 one-dose screen, 48 h (100 = growth as untreated, 0 = no growth, -100 = all killed)
Holding throughout (settings): 10 µM unless noted

For test [1], the system named is SR leukemia.
In test [2] the test system is RPMI-8226 leukemia.
In test [3] the test system is OVCAR-8 ovarian.
Test [4] has as its system OVCAR-5 ovarian.
For test [5], the system named is OVCAR-4 ovarian.
For test [6], the system named is SK-OV-3 ovarian.
For test [7], the system named is IGROV1 ovarian.
The test system of test [8] is OVCAR-3 ovarian.
Test [9] relates to HS 578T breast.
Test [10] relates to NCI/ADR-RES ovarian.
The subject of test [11] is T-47D breast.
In test [12] the test system is BT-549 breast.
Test [13] has as its system MDA-MB-435 melanoma.
For test [14], the system named is SW-620 colon.
Test [15] relates to MCF7 breast.
In test [16] the test system is HCT-116 colon.
In test [17] the test system is HCC-2998 colon.
Test [18] deals with KM12 colon.

Each structure is given as a SMILES string. Compounds without any hit were thinned out: in the full panel of roughly 83,000, 20% have a hit.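 Activity criterion: percent growth below 10, measured after cells in 96-well plates were exposed to a single compound concentration for 48 hours.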 Values without a mark were called inactive. Calls of active or inactive are those of the source.

For the compound `Nc1ncc(-c2ccc3ncnc(N4CCc5cc(F)c(F)cc54)c3c2)cn1`, the growth in test [1] was 23.9%; in [2] it was 4.99% (active); in test [3] it was 33.3%; in test [4] it was 38.1%; in test [5], 43.9%; in test [6], 9.09% (active). Moreover, the growth in test [7] is -6.07% (active); in test [8], 26.3%; in test [9], -15.4% (active); in test [10] it was 35.8%; in test [11] it was 4.14% (active); in [12] it was 12.3%. Moreover, the growth is 30.2% in test [13]; 54.4% in [14]; 14.4% in [15]; 28.9% in test [16]; 31.9% in [17]; 45.3% in [18].
On to `Nc1ccccc1NC(=O)c1ccc(NC(=O)C/C=C/c2cccnc2)cc1`, for which the growth in test [1] was 30.7%; in test [2] it was 6.76% (active); in [3] it was 26.3%; in test [4] it was 29.7%; in test [5], 39.8%; in test [6], 44.5%. Besides, the growth is 23.3% in test [7]; 33.2% in test [8]; 30.3% in test [9]; 50.8% in test [10]; 12.2% in test [11]; 25.1% in [12]. Besides, the growth in test [13] is 26.3%; in test [14] it was 15.7%; in test [15] it was 17.4%; in test [16], -29.3% (active); in [17], 9.69% (active); in test [18], 33.2%.
On to `COc1ccc2c(c1)c(-c1cc(N)n3nc(-c4cn(C)c5ccc(OC)cc45)cc3n1)cn2C`, for which the growth in [1] was -12.2% (active); in [2], -0.83% (active); in [3] it was 97.9%; in test [4], 117%; in [5], 109%; in test [6] it was 134%. Also, the growth is 105% in [7]; 117% in test [8]; 110% in test [9]; 120% in [10]; 96.2% in test [11]; 117% in [12]. Also, the growth was 112% in test [13]; -20.6% (active) in [14]; 32.5% in [15]; -4.19% (active) in test [16]; 114% in [17]; 96.9% in test [18].
As to `CC/C(=C/c1c(O)cccc1OC)c1ccc2c(OC)cccc2[o+]1`, the growth in [1] was 90.4%; in [2], 109%; in [3], 101%; in test [4], 106%; in test [5], 99.7%; in test [6] it was 97.8%. Further, the growth is 102% in [7]; 109% in [8]; 107% in test [9]; 99.7% in [10]; 106% in [11]; 98.5% in [12]. For the same compound, the growth was 97.7% in [13]; 101% in test [14]; 86.4% in test [15]; 104% in test [16]; 106% in test [17]; 98.9% in [18].
With `CCO/C=N/C1=C(C#N)C(c2ccc(Cl)cc2)c2sc3c(C)cccc3c2O1` (configuration not stated), the growth in test [1] is 12.2%; in [2] it was 7.03% (active); in test [3] it was 28%; in [4], 27.9%; in test [5], 64.3%; in test [6], 59.4%. For the same compound, the growth in [7] is 26.6%; in [8] it was -30.6% (active); in [9], 18.9%; in [10], 11.7%; in test [11], 33.5%; in test [12], 38.8%. Besides, the growth in [13] is -49.6% (active); in test [14], 26.5%; in test [15], 14.5%; in [16], 14.8%; in test [17] it was 9.57% (active); in test [18], 15.2%.
As to `CCOC(=O)c1c(N)c(C#N)cn1-c1cc(OC)c(OC)c(OC)c1`, the growth is 105% in [1]; 104% in test [2]; 102% in test [3]; 96% in [4]; 107% in [5]; 135% in test [6]. Besides, the growth in [7] was 105%; in test [8] it was 119%; in test [9] it was 99.5%; in test [10], 110%; in test [11], 112%; in test [12], 107%. Besides, the growth in test [13] was 103%; in test [14], 98.8%; in [15], 91.1%; in [16], 113%; in [17], 115%; in [18], 108%.
Take `Nc1ncc(-c2ccc3ncnc(Nc4cccc(Cl)c4F)c3c2)cn1`: the growth in test [1] was 66.3%; in test [2] it was 47.6%; in test [3], 64.3%; in [4], 47.8%; in test [5], 69.5%; in [6], 0% (active). The growth in test [7] was 11.4%; in test [8], 57.2%; in test [9] it was 35%; in test [10] it was 59.3%; in test [11], 23.8%; in test [12] it was 61.3%. Moreover, the growth in test [13] is 80.4%; in test [14], 91.1%; in test [15] it was 38.2%; in [16] it was 96.4%; in [17], 56.5%; in test [18] it was 89.6%.
For the compound `CCN1CCN(Cc2cn(-c3ccc(S(N)(=O)=O)cc3)nn2)CC1`, the growth is 102% in test [1]; 109% in test [2]; 102% in [3]; 108% in test [4]; 108% in [5]; 105% in test [6]. In addition, the growth in test [7] was 107%; in [8] it was 112%; in test [9] it was 102%; in test [10] it was 111%; in [11] it was 105%; in [12] it was 130%. The growth in test [13] is 107%; in test [14] it was 106%; in [15], 97.4%; in test [16] it was 103%; in test [17], 106%; in test [18], 104%.
In the case of `C=CCn1c(SCC(=O)Nc2ccc(C(=O)/C=C/c3ccc(Br)cc3)cc2)nnc1-c1c[nH]c2ccccc12`, the growth in test [1] was 70.3%; in [2], 3.64% (active); in [3], 81.2%; in [4] it was 99.4%; in test [5], 74.7%; in test [6], 91.8%. Also, the growth in test [7] is 76.4%; in test [8] it was 86.9%; in [9] it was 89.9%; in test [10] it was 101%; in test [11] it was 60.7%; in test [12] it was 119%. Further, the growth in test [13] was 94.7%; in test [14] it was 92.3%; in test [15], 22.8%; in test [16] it was -60.7% (active); in test [17], 109%; in test [18] it was 89.3%.
